Assay results as given in the supplement of paper PMC7156485.
Structures can show the parent of a compound that is named as a salt. ± gives the standard deviation of the averaged measurements.

Columns and labels:
Settings in all cases: concentration: 10 µM; 24 h
[1] = tested on: HCC1569; assay: cell number relative to DMSO (% of DMSO); higher = more cells (less growth inhibition / toxicity)
Procedure, shortened: (§1)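 After 24 h at 37 °C with compounds at 10 µM, in triplicate, HCC1569 and TDF cells were fixed with 3.7% formaldehyde. Immunostaining used a rabbit anti-H1.0 antibody and an AlexaFluor 647 secondary, with DAPI, and six fields per well were imaged at ×10. H1.0 nuclear intensity or cell number is presented as percent of the plate control, from the median of replicates, with HCC1569 values smoothed for positional effects.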

[2] = tested on: TDF; assay: as above
Procedure, shortened: as §1

[3] = tested on: TDF; assay: H1.0 immunofluorescence intensity relative to DMSO (% of DMSO); higher = stronger H1.0 induction, active = 120 or more
Procedure, shortened: as §1

[4] = tested on: HCC1569; assay: H1.0 immunofluorescence intensity relative to DMSO (% of DMSO); higher = stronger H1.0 induction, active = 140 or more
Procedure, shortened: as §1
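For H1.0 immunofluorescence intensity relative to DMSO in this document: TDF is a line of transformed human dermal fibroblasts of mesenchymal origin.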
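For cell number relative to DMSO in this document: TDF denotes transformed human dermal fibroblasts of mesenchymal origin.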

Compound | cell number [1] | cell number [2] | H1.0 immunofluorescence intensity [3] | H1.0 immunofluorescence intensity [4]
O=C1NC(=O)c2c1c1c3ccccc3[nH]c1c1[nH]c3ccccc3c21 | 98.8 | 126 | 79.9 (inactive) | 127 (inactive)
COc1ccc(C(CN(C)C)C2(O)CCCCC2)cc1 (centres undefined) [Venlafaxine] | 102 | 107 | 106 (inactive) | 110 (inactive)
CCN1CC2(COC)CCC(OC)C34C5CC6C(OC)CC7(OCOC7(C(O)C23)C14)C5C6OC (centres undefined) [Delcorine] | 103 | 105 | 99 (inactive) | 94.3 (inactive)
Nc1ccncc1 [4-Aminopyridine] | 101 | 103 | 95.3 (inactive) | 88 (inactive)
Oc1ccc2c3c1OC1C(O)CCC4(O)C(C2)N(CC2CCC2)CCC314 (centres undefined) [Nalbuphine] | 105 | 105 | 89.2 (inactive) | 104 (inactive)
CN(C)C(=O)Oc1cc(OC(=O)N(C)C)cc(C(O)CNC(C)(C)C)c1 (centres undefined) [Bambuterol] | 101 | 112 | 93.5 (inactive) | 106 (inactive)
CC(N)c1cccc(Cl)c1Cl.Cl (racemic) | 100 | 94.2 | 102 (inactive) | 101 (inactive)
CC12CCC3C(CCC4(O)CC(O)CCC34C=O)C1(O)CCC2C1=CC(=O)OC1 (centres undefined) [Strophantidin] | 67 | 56.2 | 123 (active) | 115 (inactive)
CCN1CC2(C)CCC(OC)C34C5CC6CCC(O)(C5C(=O)O6)C(C(O)C23)C14 (centres undefined) [Heteratisine] | 103 | 105 | 96.1 (inactive) | 88.3 (inactive)
COC1=C(OC)C(=O)C(=C2C(C)=C(C(=O)O)NC(c3ccc4c(n3)C(=O)C(N)=C(OC)C4=O)=C2N)C=C1 [Streptonigrin] | 41.2 | 5.53 | 171 (active) | 128 (inactive)
CN1C2CCC1CC(OC(=O)C(CO)c1ccccc1)C2 (centres undefined) [Atropine] | 104 | 110 | 93.7 (inactive) | 107 (inactive)
CC1(CO)C(O)CCC2(C)C1CCC1CC3CC12CCC3(O)CO (centres undefined) [Aphidicolin] | 79.6 | 55.2 | 108 (inactive) | 95.2 (inactive)
Fc1cc(F)c2c(c1)C1C=CCC1C(c1cccnc1)N2 (centres undefined) | 69.8 | 52.7 | 126 (active) | 169 (active)
CC(C)=CCCC1=CC(=O)c2c(O)ccc(O)c2C1=O [Deoxyshikonin] | 32 | 34.6 | 119 (inactive) | 171 (active)
Cl.O=C1CC2OCC=C3CN4CCC56c7ccccc7N1C5C2C3CC46 (centres undefined) | 103 ± 5.8 | 102 ± 1.1 | 94.3 (inactive) | 94.2 (inactive)
S=C(NC1CCCCC1)N1CCC(c2cnc[nH]2)CC1 [Thioperamide maleate] | 104 | 100 | 99.8 (inactive) | 94.7 (inactive)
CN(C)C(=O)Oc1cccc([N+](C)(C)C)c1.COS(=O)(=O)[O-] | 109 | 103 | 97.7 (inactive) | 98.3 (inactive)
CC1CCC2C(C)C3C(CC4C5CC=C6CC(OC7OC(CO)C(O)C(OC8OC(CO)C(O)C(O)C8O)C7OC7OC(C)C(O)C(O)C7O)CCC6(C)C5CCC43C)N2C1 (racemic) | 103 | 101 | 97.4 (inactive) | 86 (inactive)
CN(C)Cc1c[nH]c2ccccc12 [Gramine] | 96.9 | 99.3 | 94.1 (inactive) | 83 (inactive)
CN1C2CCCC1CC(=O)C2.Cl | 98.6 | 89.2 | 108 (inactive) | 94.5 (inactive)
CCCC[N+]1(C)C2CC(OC(=O)C(CO)c3ccccc3)CC1C1OC12 (centres undefined) [Scopolamine N-butyl] | 103 | 111 | 91.4 (inactive) | 100 (inactive)
Br.COC(=O)C1=CCCN(C)C1 | 102 | 112 | 89.8 (inactive) | 82.8 (inactive)
COc1cc2c(cc1OC)[C@H]1CC(=O)[C@H](CC(C)C)CN1CC2 | 106 | 102 | 88 (inactive) | 96.4 (inactive)
CCCn1c(=O)c2[nH]c(C3CCCC3)nc2n(CCCOC(=O)c2ccc(S(=O)(=O)F)cc2)c1=O | 99.7 | 110 | 90.1 (inactive) | 77.2 (inactive)
COc1ccc2[nH]cc(CCN)c2c1.Cl [O-Methylserotonin hydrochloride] | 96.9 | 97.6 | 89.1 (inactive) | 106 (inactive)
N#CC(OC1OC(COC2OC(CO)C(O)C(O)C2O)C(O)C(O)C1O)c1ccccc1 (centres undefined) [Amygdalin] | 103 | 91.7 | 100 (inactive) | 90.7 (inactive)
